For seven molecules, outcome and AC50 results are on record in PubChem BioAssay (EPA / NIEHS).

The term AC50 denotes the midpoint of the concentration-response curve, whichever way the signal moves.

Records with an inconclusive call do not appear. Activity calls are given as the source filed them. Rule for the calls, unless noted: active = hit-call score of the fitted dose curve at least 0.9, where 1 is the maximum; inactive = score below 0.9.

In experiment [1] the target is Paired box protein Pax-6 (Homo sapiens) (UniProt P26367). The experiment is described as follows: ATG_Pax6_CIS: Attagene CIS-FACTORIAL HepG2 Assay for human Paired Box 6 (PAX6) (AID 2282956). To be noted: HepG2 CIS-FACTORIAL PAX6 reporter transcription, RNA readout; actives raise or lower the signal. An outline of the steps: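 Transient MRTU transfection of HepG2 → compound exposure 24 h → TriZol RNA, oligo(dT) RT → PCR, 6-FAM primer extension, HpaI cut → capillary electrophoresis; activity fitted both directions against DMSO.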

Experiment [2] in a line: ATG_PXRE_CIS: Attagene CIS-FACTORIAL HepG2 Assay for human Pregnane X Receptor Element (PXRE) (AID 2282957). The note with it: HepG2 Attagene CIS-FACTORIAL PXRE reporter, mRNA; actives raise or lower the signal. An outline of the steps: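 HepG2 cells transiently transfected with cis-regulated multiple reporter transcription units; endogenous factor activity measured as reporter mRNA 24 h after dosing. RT-PCR, fluorescent primer extension, HpaI digestion, capillary electrophoresis; bidirectional fit versus DMSO baseline.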

The nature of experiment [3]: ATG_PPRE_CIS: Attagene CIS-FACTORIAL HepG2 Assay for human Peroxisome Proliferator-activated Response Element (PPRE) (AID 2282958). The note with it: HepG2 PPRE cis-element reporter, Attagene transcription factor profiling; actives raise or lower the signal. In a few lines:
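HepG2 cells are transiently transfected with multiplexed cis-promoter reporter units to report endogenous PPAR activity. After 24 h dosing, reporter mRNA is read by RT-PCR and capillary electrophoresis. Fitting is bidirectional against DMSO.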

Experiment [4] in a line: ATG_RORE_CIS: Attagene CIS-FACTORIAL HepG2 Assay for human RAR-related Orphan Receptor Element (RORE) (AID 2282959). To be noted: HepG2 Attagene cis-factorial RORE reporter, mRNA; actives raise or lower the signal. An outline of the steps: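 HepG2 cells carrying transiently transfected cis-regulated reporter units; RORE-driven reporter mRNA quantified 24 h post-dosing by RT-PCR, 6-FAM primer extension, HpaI digestion and capillary electrophoresis. Bidirectional fit versus DMSO.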

Experiment [5] can be described thus: ATG_Sox_CIS: Attagene CIS-FACTORIAL HepG2 Assay for human SRY-box transcription factor (SOX) (AID 2282960). To be noted: HepG2 Attagene cis-factorial SOX reporter, mRNA; actives raise or lower the signal. In a few lines:
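HepG2 cells transiently transfected with multiple cis-regulated reporter units, then dosed for 24 h. Reporter mRNA quantified by RT-PCR, fluorescent labelling, HpaI digestion and capillary electrophoresis; bidirectional fit versus DMSO.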

The target in experiment [6] is Transcription factor Sp1 (Homo sapiens) (UniProt P08047). The experiment is described as follows: ATG_Sp1_CIS: Attagene CIS-FACTORIAL HepG2 Assay for human Specificity Protein 1 (Sp1) (AID 2282961). To be noted: HepG2 Sp1 cis-reporter transcription, actives raise or lower the signal. In a few lines:
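HepG2 cells transiently transfected with multiplexed cis-regulated reporter constructs, chemical exposure 24 h. Reporter mRNA quantified by RT-PCR with capillary electrophoresis; bidirectional fit relative to DMSO.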

Experiment [7] in a line: ATG_SREBP_CIS: Attagene CIS-FACTORIAL HepG2 Assay for human Sterol Regulatory Element Binding (SREBP) (AID 2282962). To be noted: HepG2 Attagene cis-factorial SREBP reporter, mRNA; actives raise or lower the signal. An outline of the steps: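 Transfected HepG2 (cis-regulated reporter library, endogenous TFs) → compound 24 h → total RNA → oligo(dT) RT → reporter-specific PCR → FAM primer extension, HpaI cut → CE fluorescence. Fit bidirectional vs DMSO.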

For experiment [8], the target named is Signal transducer and activator of transcription 3 (Homo sapiens) (UniProt P40763). In words: ATG_STAT3_CIS: Attagene CIS-FACTORIAL HepG2 Assay for human Signal Transducer and Activator of Transcription 3 (STAT3) (AID 2282963). To be noted: HepG2, Attagene cis-factorial STAT3 reporter transcription; actives raise or lower the signal. In a few lines:
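Transcript-level reporter assay. HepG2 transient MRTU transfection, 24 h exposure, fluorescence detection after RT-PCR and CE; DMSO baseline.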

A short description of experiment [9]: ATG_TA_CIS: Attagene CIS-FACTORIAL HepG2 Assay for human TA Basal Promoter (AID 2282964). To be noted: HepG2 Attagene CIS-factorial TA basal promoter reporter; actives raise or lower the signal. In a few lines:
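HepG2 cells transiently transfected with multiple reporter units under cis promoter elements, reporting endogenous transcription factor activity; this endpoint tracks the TA basal promoter as background control. Reporter mRNA after 24 h dosing measured by RT-PCR/capillary electrophoresis; bidirectional fits versus DMSO.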

Experiment [10] is described as follows: ATG_TCF_b_cat_CIS: Attagene CIS-FACTORIAL HepG2 Assay for human T-Cell-Factor with beta-catenin (TCF/b-cat) (AID 2282965). To be noted: HepG2 TCF/beta-catenin cis-reporter transcription, actives raise or lower the signal. In a few lines:
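HepG2 cells transiently transfected with multiple cis-promoter-regulated reporter transcription units, so endogenous transcription factor activity is measured. Reporter mRNA read 24 hours after dosing by RT-PCR, fluorescent labelling and capillary electrophoresis; bidirectional fitting against DMSO.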

Experiment [11] is described as follows: ATG_TAL_CIS: Attagene CIS-FACTORIAL HepG2 Assay for human TAL Basal Promoter (AID 2282966).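 Note: background control endpoint measuring basal TAL promoter reporter mRNA not a specific factor.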 To be noted: HepG2 Attagene cis-factorial TAL promoter reporter; actives raise or lower the signal. In a few lines:
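HepG2 cells were transiently transfected with promoter-driven multiplexed reporter units and dosed for 24 h. Reporter mRNA was measured by RT-PCR with capillary electrophoresis fluorescence; bidirectional fits used DMSO as baseline, serving as a background control.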

Experiment [12] in a line: ATG_TGFb_CIS: Attagene CIS-FACTORIAL HepG2 Assay for human Transforming Growth Factor (TGF) (AID 2282967). The note with it: HepG2 Attagene CIS TGFb reporter, mRNA transcription; actives raise or lower the signal. In a few lines:
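HepG2 cells transiently transfected with cis-promoter-driven multiple reporter units measure endogenous TF activity; reporter mRNA quantified at 24 h by RT-PCR, FAM labeling, HpaI digestion and capillary electrophoresis. Bidirectional fit vs DMSO.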

In experiment [13] the target is X-box-binding protein 1 (Homo sapiens) (UniProt P17861). The experiment is described as follows: ATG_Xbp1_CIS: Attagene CIS-FACTORIAL HepG2 Assay for human X-box Binding Protein 1 (XBP1) (AID 2282972). To be noted: HepG2 XBP1 cis-element reporter, Attagene multiplex; actives raise or lower the signal. An outline of the steps: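 HepG2, transient MRTU transfection (cis-promoter driven), 24 h compound exposure. Total RNA → oligo(dT) RT → PCR → 6-FAM labeling → HpaI cut → CE. Bidirectional fit vs DMSO.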

Experiment [14] can be described thus: ATG_M_19_TRANS: Attagene TRANS-FACTORIAL HepG2 Assay for M19 Transcription Factor (Internal Marker) (AID 2282974; active = hit-call score of the fitted dose curve at least 0.9, where 1 is the maximum). To be noted: HepG2 Attagene TRANS-FACTORIAL M19 internal marker reporter. In a few lines: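 HepG2 transiently transfected with GAL4-UAS multiplex reporter constructs, exposed 24 h; reporter RNA quantified by RT-PCR, 6-FAM labeling, HpaI digestion and capillary electrophoresis; internal background marker fitted upward versus DMSO.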

Experiment [15] can be described thus: ATG_GAL4_TRANS: Attagene TRANS-FACTORIAL HepG2 Assay for GAL4 (Internal Marker) (AID 2282976; active = hit-call score of the fitted dose curve at least 0.9, where 1 is the maximum). To be noted: HepG2 Attagene TRANS GAL4 internal marker reporter. In a few lines: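 HepG2 cells transiently transfected with multiplexed GAL4-UAS reporter constructs were dosed for 24 h. Reporter mRNA was measured by RT-PCR, 6-FAM primer extension, HpaI digestion and capillary electrophoresis, and gain of signal was fitted relative to DMSO.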

For experiment [16], the target named is Nuclear receptor subfamily 1 group I member 3 (Homo sapiens) (UniProt Q14994). In words: ATG_CAR_TRANS: Attagene TRANS-FACTORIAL HepG2 Assay for human Constitutive Androstane Receptor (CAR) (AID 2282969; active = hit-call score of the fitted dose curve at least 0.9, where 1 is the maximum;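 note: activators raise reporter mRNA above DMSO so AC50 marks induction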). To be noted: HepG2 Attagene TRANS-FACTORIAL CAR reporter. In a few lines:
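HepG2 cells transiently transfected with multiplexed GAL4-UAS reporter units expressing chimeric NR-Gal4 proteins; compound exposure 24 h. Reporter mRNA measured by RT-PCR, 6-FAM labelling, HpaI digestion and capillary electrophoresis; gain-of-signal fitted against DMSO baseline.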

The target in experiment [17] is Steroid hormone receptor ERR1 (Homo sapiens) (UniProt P11474). The experiment is described as follows: ATG_ERRa_TRANS: Attagene TRANS-FACTORIAL HepG2 Assay for human Estrogen-Related Receptor alpha (ERRa) (AID 2282971; active = hit-call score of the fitted dose curve at least 0.9, where 1 is the maximum). The note with it: HepG2 Attagene TRANS reporter, ERRa transactivation. In a few lines:
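HepG2 cells transiently transfected with multiplexed GAL4-UAS reporter units reading chimeric ERRa-Gal4 activity; 24 h compound exposure. Reporter mRNA measured by RT-PCR, 6-FAM labelling, HpaI digest and capillary electrophoresis; gain of signal fitted versus DMSO baseline.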

Experiment [18] has as its target Estrogen-related receptor gamma (Homo sapiens) (UniProt P62508). The experiment is described as follows: ATG_ERRg_TRANS: Attagene TRANS-FACTORIAL HepG2 Assay for human Estrogen-Related Receptor gamma (ERRg) (AID 2282977; active = hit-call score of the fitted dose curve at least 0.9, where 1 is the maximum;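 note: hits increase reporter signal over DMSO so potencies reflect activators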). The note with it: HepG2 Attagene TRANS reporter, ERRg transactivation. An outline of the steps: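 HepG2 cells transiently transfected with multiplexed GAL4-UAS reporter units driven by chimeric NR-Gal4 proteins; 24 h exposure. Reporter mRNA quantified by RT-PCR, fluorescent labelling, HpaI digestion and capillary electrophoresis; gain of signal vs DMSO.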

Experiment [19] can be described thus: ATG_VDRE_CIS: Attagene CIS-FACTORIAL HepG2 Assay for human Vitamin D Receptor Element (VDRE) (AID 2282968). To be noted: HepG2 VDRE cis-reporter transcription, actives raise or lower the signal. An outline of the steps:
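RT-PCR/CE readout of reporter mRNA; HepG2, transient transfection, 24 h dosing; DMSO baseline; bidirectional analysis.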

For experiment [20], the target named is Estrogen receptor (Homo sapiens) (UniProt P03372). In words: ATG_ERa_TRANS: Attagene TRANS-FACTORIAL HepG2 Assay for human Estrogen Receptor alpha (ERa) (AID 2282970; active = hit-call score of the fitted dose curve at least 0.9, where 1 is the maximum). The note with it: HepG2 Attagene TRANS ERa GAL4 reporter, mRNA. In a few lines:
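HepG2 cells transiently transfected with multiplexed GAL4-UAS reporter units; ERa activity read via exogenous chimeric NR-Gal4 protein. After 24 hour compound exposure, reporter mRNA measured by RT-PCR with 6-FAM labelling and capillary electrophoresis; gain-of-signal fitted relative to DMSO.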

X-box-binding protein 1 (Homo sapiens), sequence (P17861 whole entry, looked up): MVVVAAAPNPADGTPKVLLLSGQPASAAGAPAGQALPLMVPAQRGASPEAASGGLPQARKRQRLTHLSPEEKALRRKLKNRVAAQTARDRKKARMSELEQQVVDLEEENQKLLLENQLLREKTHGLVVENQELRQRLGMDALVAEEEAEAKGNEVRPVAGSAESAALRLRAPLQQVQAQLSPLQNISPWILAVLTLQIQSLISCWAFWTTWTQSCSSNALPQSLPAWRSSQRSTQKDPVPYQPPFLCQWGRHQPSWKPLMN
Transcription factor Sp1 (Homo sapiens), sequence (P08047 whole entry, looked up): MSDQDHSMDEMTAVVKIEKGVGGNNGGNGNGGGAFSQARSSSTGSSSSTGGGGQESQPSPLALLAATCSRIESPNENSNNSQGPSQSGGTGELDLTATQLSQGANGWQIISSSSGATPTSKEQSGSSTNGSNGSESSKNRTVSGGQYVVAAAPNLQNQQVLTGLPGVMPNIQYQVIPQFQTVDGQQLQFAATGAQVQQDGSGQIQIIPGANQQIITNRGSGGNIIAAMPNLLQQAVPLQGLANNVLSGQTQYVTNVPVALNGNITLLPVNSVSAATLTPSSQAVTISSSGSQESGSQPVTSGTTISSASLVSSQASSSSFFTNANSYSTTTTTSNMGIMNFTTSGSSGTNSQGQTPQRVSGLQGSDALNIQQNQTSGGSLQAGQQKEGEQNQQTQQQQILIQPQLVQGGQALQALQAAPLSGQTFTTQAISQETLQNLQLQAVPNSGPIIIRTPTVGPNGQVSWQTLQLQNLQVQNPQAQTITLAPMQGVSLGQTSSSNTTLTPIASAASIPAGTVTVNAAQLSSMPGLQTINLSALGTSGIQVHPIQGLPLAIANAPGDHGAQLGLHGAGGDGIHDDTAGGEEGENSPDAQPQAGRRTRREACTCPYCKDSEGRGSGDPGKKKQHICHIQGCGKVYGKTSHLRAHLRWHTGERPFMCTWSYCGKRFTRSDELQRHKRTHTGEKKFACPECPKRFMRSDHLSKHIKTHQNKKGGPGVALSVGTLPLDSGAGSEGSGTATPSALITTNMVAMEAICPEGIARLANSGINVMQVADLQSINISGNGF
Signal transducer and activator of transcription 3 (Homo sapiens), sequence (P40763 whole entry, looked up): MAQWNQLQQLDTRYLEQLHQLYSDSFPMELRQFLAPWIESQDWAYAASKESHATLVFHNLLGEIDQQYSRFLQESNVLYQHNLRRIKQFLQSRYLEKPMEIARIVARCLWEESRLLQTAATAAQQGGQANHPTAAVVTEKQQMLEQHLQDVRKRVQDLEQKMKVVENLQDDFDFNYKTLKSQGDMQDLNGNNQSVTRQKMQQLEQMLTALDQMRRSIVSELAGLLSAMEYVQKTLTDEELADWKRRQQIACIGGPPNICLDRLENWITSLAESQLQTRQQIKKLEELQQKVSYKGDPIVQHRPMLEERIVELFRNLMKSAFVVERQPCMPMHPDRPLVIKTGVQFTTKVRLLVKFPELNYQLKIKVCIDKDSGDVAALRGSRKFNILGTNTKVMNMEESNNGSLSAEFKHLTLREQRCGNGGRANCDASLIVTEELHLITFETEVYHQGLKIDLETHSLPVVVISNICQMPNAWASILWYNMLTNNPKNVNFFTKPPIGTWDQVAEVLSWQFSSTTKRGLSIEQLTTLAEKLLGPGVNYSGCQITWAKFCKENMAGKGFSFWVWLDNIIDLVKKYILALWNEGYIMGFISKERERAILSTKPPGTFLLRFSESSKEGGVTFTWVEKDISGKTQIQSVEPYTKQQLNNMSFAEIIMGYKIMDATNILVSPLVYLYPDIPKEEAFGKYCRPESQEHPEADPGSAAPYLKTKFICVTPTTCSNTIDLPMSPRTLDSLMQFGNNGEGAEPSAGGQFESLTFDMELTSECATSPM
Nuclear receptor subfamily 1 group I member 3 (Homo sapiens), sequence (Q14994 whole entry, looked up, the tested form may be a part): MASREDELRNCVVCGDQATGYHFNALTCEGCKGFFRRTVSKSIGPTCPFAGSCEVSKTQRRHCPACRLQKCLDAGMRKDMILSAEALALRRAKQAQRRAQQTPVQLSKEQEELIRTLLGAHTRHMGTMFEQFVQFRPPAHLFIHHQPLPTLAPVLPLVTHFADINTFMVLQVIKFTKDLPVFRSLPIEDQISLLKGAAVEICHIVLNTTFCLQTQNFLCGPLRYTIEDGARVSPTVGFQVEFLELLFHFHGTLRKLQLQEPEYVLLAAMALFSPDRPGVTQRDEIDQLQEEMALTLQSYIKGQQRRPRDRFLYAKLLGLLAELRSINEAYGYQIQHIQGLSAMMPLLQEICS
Estrogen-related receptor gamma (Homo sapiens), sequence (P62508 whole entry, looked up, the tested form may be a part): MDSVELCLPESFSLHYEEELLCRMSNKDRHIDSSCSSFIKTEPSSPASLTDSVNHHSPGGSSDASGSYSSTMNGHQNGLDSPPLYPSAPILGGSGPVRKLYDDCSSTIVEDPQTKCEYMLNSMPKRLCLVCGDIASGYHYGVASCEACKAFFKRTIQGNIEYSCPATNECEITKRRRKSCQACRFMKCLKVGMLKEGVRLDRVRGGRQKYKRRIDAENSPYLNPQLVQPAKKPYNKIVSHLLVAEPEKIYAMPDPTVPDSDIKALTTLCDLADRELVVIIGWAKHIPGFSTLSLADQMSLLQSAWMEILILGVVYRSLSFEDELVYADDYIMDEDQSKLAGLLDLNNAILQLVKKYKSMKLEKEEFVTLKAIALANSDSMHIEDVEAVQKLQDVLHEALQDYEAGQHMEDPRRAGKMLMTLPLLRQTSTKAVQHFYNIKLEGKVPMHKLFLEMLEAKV
Paired box protein Pax-6 (Homo sapiens), sequence (P26367 whole entry, looked up): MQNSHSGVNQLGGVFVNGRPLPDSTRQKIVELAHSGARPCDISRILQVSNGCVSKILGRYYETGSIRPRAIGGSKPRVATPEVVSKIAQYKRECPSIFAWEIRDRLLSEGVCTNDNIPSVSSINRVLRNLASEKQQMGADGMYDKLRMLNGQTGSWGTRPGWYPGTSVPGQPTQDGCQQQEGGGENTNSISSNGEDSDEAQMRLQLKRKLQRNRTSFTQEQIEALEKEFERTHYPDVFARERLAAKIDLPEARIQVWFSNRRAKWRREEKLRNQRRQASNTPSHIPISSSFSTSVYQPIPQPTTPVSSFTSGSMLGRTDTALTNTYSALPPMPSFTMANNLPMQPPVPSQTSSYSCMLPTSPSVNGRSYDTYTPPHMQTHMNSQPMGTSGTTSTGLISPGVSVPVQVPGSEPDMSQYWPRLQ
Steroid hormone receptor ERR1 (Homo sapiens), sequence (P11474 whole entry, looked up, the tested form may be a part): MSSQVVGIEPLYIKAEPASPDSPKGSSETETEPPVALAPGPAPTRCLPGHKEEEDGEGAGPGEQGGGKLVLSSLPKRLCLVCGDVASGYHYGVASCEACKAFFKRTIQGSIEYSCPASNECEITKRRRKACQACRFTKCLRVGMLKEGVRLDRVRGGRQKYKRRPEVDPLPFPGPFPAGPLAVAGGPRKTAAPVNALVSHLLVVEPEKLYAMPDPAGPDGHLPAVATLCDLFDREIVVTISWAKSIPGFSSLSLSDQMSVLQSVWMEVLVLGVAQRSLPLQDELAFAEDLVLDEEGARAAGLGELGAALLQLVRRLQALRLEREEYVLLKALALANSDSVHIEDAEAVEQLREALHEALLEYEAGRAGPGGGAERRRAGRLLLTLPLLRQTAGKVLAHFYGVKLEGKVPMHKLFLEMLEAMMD
Estrogen receptor (Homo sapiens), sequence (P03372 whole entry, looked up, the tested form may be a part): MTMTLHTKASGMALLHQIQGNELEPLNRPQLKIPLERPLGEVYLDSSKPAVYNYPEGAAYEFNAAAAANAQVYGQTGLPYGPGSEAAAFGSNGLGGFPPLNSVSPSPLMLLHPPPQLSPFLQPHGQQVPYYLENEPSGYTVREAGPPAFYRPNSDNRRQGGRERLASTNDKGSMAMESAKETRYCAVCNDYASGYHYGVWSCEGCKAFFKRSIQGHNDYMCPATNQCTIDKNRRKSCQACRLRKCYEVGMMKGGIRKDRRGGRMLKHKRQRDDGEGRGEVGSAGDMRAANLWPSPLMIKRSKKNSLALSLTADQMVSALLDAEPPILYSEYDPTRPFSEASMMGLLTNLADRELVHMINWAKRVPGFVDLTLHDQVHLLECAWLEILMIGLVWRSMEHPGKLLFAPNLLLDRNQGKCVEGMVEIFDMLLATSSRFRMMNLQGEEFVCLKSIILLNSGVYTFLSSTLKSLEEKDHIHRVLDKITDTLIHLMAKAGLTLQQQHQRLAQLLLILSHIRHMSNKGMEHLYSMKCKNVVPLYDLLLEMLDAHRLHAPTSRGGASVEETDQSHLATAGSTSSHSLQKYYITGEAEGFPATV

`O=C(O)c1cn(-c2ccc(F)cc2)c2cc(N3CCNCC3)c(F)cc2c1=O`: the molecule was called inactive in [1], in [2], in experiment [3], in experiment [4], in [5] and in [6]. Besides, the molecule was classed as inactive in experiment [7], in experiment [8], in experiment [9], in experiment [10], in experiment [11] and in experiment [12]. The result in [13], in experiment [14] and in experiment [15] was inactive.
Regarding `CCCCCOC(=O)CCC`, the result in [1], in [2], in [3], in experiment [4], in experiment [5] and in experiment [6] was inactive. For the same molecule, the result in experiment [7], in [8], in experiment [9], in experiment [10], in experiment [11] and in experiment [12] was inactive. In addition, the molecule was called inactive in experiment [16], in experiment [17], in experiment [13], in experiment [15] and in experiment [18].
For `CCCCNC(=O)NS(=O)(=O)c1ccc(C)cc1`, the result in experiment [1], in experiment [2], in experiment [3], in experiment [4], in experiment [5] and in experiment [6] was inactive. Moreover, the molecule was called inactive in [8], in experiment [10], in experiment [11], in experiment [13], in experiment [14] and in experiment [18].
For `CCCCC/C=C/C=C/C=O`, the AC50 is 100 µM (active) in [1] and 26.6 µM (active) in [2]. In addition, the molecule was classed as inactive in [3], in [4], in experiment [5], in experiment [6], in experiment [8] and in experiment [9]. The molecule was classed as inactive in experiment [10], in experiment [11], in [12], in experiment [19], in experiment [16] and in experiment [13]. Also, the result in experiment [15] was inactive.
Turning to `Clc1ccc2c(c1)C(N1CCNCC1)=Nc1ccccc1O2`, the values for the AC50 in [1] and in experiment [20] were 41.1 µM (active) and 50.1 µM (active), respectively. Besides, the molecule was called inactive in experiment [2], in experiment [3], in experiment [4], in [5], in [6] and in experiment [7]. Besides, the outcome in experiment [8], in [10], in experiment [11] and in [12] was inactive.
In the case of `CCCCN`, the result in experiment [1], in experiment [2], in experiment [3], in experiment [4], in [5] and in experiment [6] was inactive. Further, the molecule was classed as inactive in experiment [7], in experiment [8], in experiment [10], in experiment [11], in experiment [12] and in experiment [16]. Moreover, the result in experiment [14] and in [15] was inactive.
For the molecule `CC(=O)O[C@H](CC(=O)[O-])C[N+](C)(C)C`, the molecule was called inactive in experiment [1], in experiment [2], in [3], in experiment [4], in [5] and in experiment [6]. For the same molecule, the molecule was classed as inactive in experiment [8], in experiment [9], in [10], in [11], in experiment [12] and in experiment [17]. In addition, the call in experiment [18] was inactive.
